Bioassay records (PubChem BioAssay)
APP transl inh – APP translation inhibition; SH-SY5Y APP 5'UTR-luciferase reporter, luminescence; inhibition, % at 2 µM; hit rate 0.82% among 190,000;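 active means inhibition above a set limit, derived from the sample mean plus 3 SD, cut at about 45% in these data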
Ba/F3 V617F tox – loss of viability in JAK2V617F-driven Ba/F3 cells; Ba/F3 EpoR-JAK2V617F viability, ATP luminescence; inhibition, % at 5.6 µM; hit rate 1.1% among 220,000; AID 1446;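 active means inhibition above the campaign mean plus 3 SD over all tested compounds, cut at about 24% in these data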;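 further: cytokine-independent growth of Ba/F3 cells driven by EpoR plus mutant JAK2; 0% = DMSO-treated cells and 100% = JAK inhibitor I control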
BaF3 parental – reduces parental Ba/F3 cell viability, JAK2V617F counter-screen; hit rate 1.1% among 220,000; inhibition, % at 5.6 µM; CellTiter-Glo ATP luminescence;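 active means inhibition above a per-campaign cutoff, the mean inhibition of all tested compounds plus 3 SD, cut at about 27% in these data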;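 further: 0% = DMSO wells and 100% = JAK Inhibitor I control wells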
KLF5 inh – suppresses KLF5 promoter-driven expression; inhibition, % at 5 µM; hit rate 0.23% among 290,000; AID 1700; DLD-1 KLF5 promoter-luciferase reporter, luminescence;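 active means inhibition above a per-plate limit of that plate's mean compound inhibition plus 3 SD, cut at about 60% in these data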;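 further: 0% = DMSO wells and 100% = LY294002 at 200 µM; higher means less KLF5 promoter-driven luciferase light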
IEC-6 tox – kills IEC-6 intestinal cells in KLF5 counter-screen | IEC-6 cytotoxicity, luminescence viability | inhibition, % at 5 µM | hit rate 0.78% among 290,000;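 further: 0% = plate median of test compound wells and 100% = cytotoxic reference compound wells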
aSyn UTR inh – MLPCN primary screen, SNCA 5' untranslated region | alpha-synuclein 5'UTR reporter, inhibitor activity | inhibition, % (tested at 7.5 µM) | hit rate 0.82% among 300,000 | AID 1813; in the data active means inhibition above about 60%;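 further: H4 neuroglioblastoma cells stably carrying SNCA 5'UTR luciferase fusion; 0% = DMSO wells and 100% = positive control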
IEC-6 tox confirm – IEC-6 cytotoxicity, confirmation assay | shares compounds with IEC-6 tox | IEC-6 rat intestinal epithelial viability, luminescence | inhibition, % at 5 µM | hit rate 63% among 1,900;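 further: 0% = vehicle and 100% = reference cytotoxic drug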
* = called active by the depositor. Sampled rows, rich in hits. Any-hit rate of the full collection: about 2.2%. Unless noted, no stated cut-off is given here; in the data, active means inhibition above about 22%; inactive means the rest.

Screening Clc1ccc(C2=Nn3c(nnc3-c3n[nH]c4c3CCC4)SC2)cc1 returned APP transl inh 89*, Ba/F3 V617F tox 55*, BaF3 parental 50*, KLF5 inh -10, IEC-6 tox 32*, aSyn UTR inh 58 and IEC-6 tox confirm 50*.
Cc1cccc(Cc2cnc(NC(=O)c3ccc(C)o3)s2)c1 was read as APP transl inh -76, Ba/F3 V617F tox 71*, BaF3 parental 76*, KLF5 inh -99, IEC-6 tox 59*, aSyn UTR inh 16 and IEC-6 tox confirm 39*.
Screening COc1ccc(NC(=O)c2cc(C)nn2-c2ccccc2)cc1 returned KLF5 inh -32, IEC-6 tox 1 and aSyn UTR inh -73.
COCCn1c(SCC(=O)Nc2ccccc2OC)nnc1-c1ccco1 was read as KLF5 inh 6, IEC-6 tox -6 and aSyn UTR inh 5.
O=C(Nc1ncccn1)C12CC3CC(CC(C3)C1)C2 was read as Ba/F3 V617F tox -5, BaF3 parental 1, KLF5 inh 1, IEC-6 tox 4 and aSyn UTR inh -11.
O=C(c1cc(NC(=O)C23CC4CC(CC(C4)C2)C3)cc(NC(=O)C23CC4CC(CC(C4)C2)C3)c1)N1CCCCC1 was read as APP transl inh -5, Ba/F3 V617F tox 0, BaF3 parental 3, KLF5 inh 5, IEC-6 tox 37*, aSyn UTR inh 55 and IEC-6 tox confirm 30*.
Screening O=C(Nc1nc(-c2ccccn2)cs1)c1ccc2c(c1)OCCO2 returned APP transl inh -110, Ba/F3 V617F tox -1, BaF3 parental -2, KLF5 inh -99, IEC-6 tox 28*, aSyn UTR inh -2 and IEC-6 tox confirm 20.
Cc1cccc(NC(=O)CSc2nc3ccccc3nc2N2CCCC2)c1 was read as KLF5 inh -10, IEC-6 tox 32*, aSyn UTR inh 34 and IEC-6 tox confirm 5.
CC(=O)c1ccc(NC(=O)C2CCN(S(=O)(=O)c3ccc4c(c3)N(C(C)=O)CCO4)CC2)cc1 was read as KLF5 inh 5, IEC-6 tox -3 and aSyn UTR inh 25.
For C/C(=N\NC(=O)COc1ccccc1-c1ccccc1)c1ccc(O)cc1O the results were Ba/F3 V617F tox 4, BaF3 parental -11, KLF5 inh 50, IEC-6 tox 74*, aSyn UTR inh 51 and IEC-6 tox confirm 42*.
For CC1CC(C)C[N+](=C2C=C(N3CCCC3)CC(C)(C)C2)C1 (stereo not given) the results were APP transl inh 7, Ba/F3 V617F tox 92*, BaF3 parental 72*, KLF5 inh 9, IEC-6 tox 35*, aSyn UTR inh -14 and IEC-6 tox confirm 23*.
`Cc1oc2c(c1C(=O)O)C(=O)c1ccccc1C2=O` gave APP transl inh -12, Ba/F3 V617F tox 6, BaF3 parental 19, KLF5 inh -11, IEC-6 tox -14 and aSyn UTR inh -62.
`COc1ccc(OCC(=O)Nc2ccccc2-c2ccccc2)cc1` gave APP transl inh 11, Ba/F3 V617F tox 4, BaF3 parental 7, KLF5 inh 10, IEC-6 tox 28*, aSyn UTR inh 21 and IEC-6 tox confirm 15.
`COc1cccc(OC)c1C(=O)Nc1ccccc1N1CCCCC1` gave KLF5 inh 3, IEC-6 tox 26*, aSyn UTR inh 23 and IEC-6 tox confirm 2.
For COc1ccccc1-n1cnnc1SCC(=O)N1CCOCC1 the results were KLF5 inh -26, IEC-6 tox 1 and aSyn UTR inh -2.
`CCCc1cc(=O)oc2cc(OC3CCCCC3=O)ccc12` (stereo not given) gave KLF5 inh -29, IEC-6 tox 4 and aSyn UTR inh -7.
Screening O=S(=O)(c1ccccc1)N1CCC(O)(CSc2ccc(F)cc2)CC1 returned APP transl inh -3, Ba/F3 V617F tox 2, BaF3 parental 5, KLF5 inh -37, IEC-6 tox -5 and aSyn UTR inh 26.
`CCCN(CCC)CCNC(=O)c1cc2c(-c3ccc(Cl)cc3)nn(C)c2s1` gave KLF5 inh -3, IEC-6 tox 22*, aSyn UTR inh 35 and IEC-6 tox confirm 15.
Screening Cc1ccccc1C(=O)NNC(=O)C12CC3CC(CC(C3)C1)C2 returned APP transl inh 13, Ba/F3 V617F tox -3, BaF3 parental -6, KLF5 inh 4, IEC-6 tox 2 and aSyn UTR inh 13.
O=C(Nc1nc(-c2ccccn2)cs1)Nc1ccc(F)cc1F was read as KLF5 inh -3, IEC-6 tox 50*, aSyn UTR inh 39 and IEC-6 tox confirm 47*.
For CCn1c(SCC(=O)c2ccccc2)nc2ccccc2c1=O the results were APP transl inh 2, Ba/F3 V617F tox 3, BaF3 parental 7, KLF5 inh -8, IEC-6 tox 61*, aSyn UTR inh -21 and IEC-6 tox confirm 37*.
Cc1[nH]c2ccc(-c3n[nH]c(=S)n3-c3ccc(Br)cc3)cc2c1C was read as APP transl inh -14, Ba/F3 V617F tox -2, BaF3 parental 3, KLF5 inh -5, IEC-6 tox 50*, aSyn UTR inh 1 and IEC-6 tox confirm 44*.
Screening Cc1ccc(Sc2ccc(NC(=O)CCl)cc2)cc1C returned APP transl inh 24, Ba/F3 V617F tox 9, BaF3 parental 12, KLF5 inh -13, IEC-6 tox 18 and aSyn UTR inh 44.
`CC(=O)c1cccc(NC(=O)c2ccc([N+](=O)[O-])o2)c1` gave aSyn UTR inh -58.
COc1cc(OC)cc(C(=O)Nc2ccccc2S(=O)(=O)N2CCCC2OC(C)=O)c1 (stereo not given) was read as KLF5 inh -27, IEC-6 tox -1 and aSyn UTR inh 19.
For COC(=O)Cn1cc(C(=O)OC)c2ccccc21 the results were APP transl inh 6, Ba/F3 V617F tox 8, BaF3 parental 12, KLF5 inh -21, IEC-6 tox -2 and aSyn UTR inh 14.
Screening O=C(CN1C(=O)C2CCCCC2C1=O)Nc1nc(-c2ccccn2)cs1 (stereo not given) returned APP transl inh 39, Ba/F3 V617F tox 5, BaF3 parental 1, KLF5 inh 25, IEC-6 tox 41*, aSyn UTR inh 46 and IEC-6 tox confirm 14.
`Cc1cccc(OCC(=O)Nc2ccc(C(=O)NCc3cccnc3)cc2)c1` gave APP transl inh 10, Ba/F3 V617F tox 12, BaF3 parental -4, KLF5 inh 7, IEC-6 tox 26*, aSyn UTR inh 9 and IEC-6 tox confirm -12.
